Test [1] is described as follows: Quantitative High-Throughput drug screen in 47 multiple myeloma cell lines against the NCATS MIPE library collection: XG6_PLB cell viability assay (AID 1919865). Note: nearly all actives have a fitted effect of over 40% in size. The gist of the method: (§1)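 qHTS format: cells plated (500/well), pin-dosed with MIPE 4.0 compounds, kept 48 h at 37 °C. Readout was CellTiter-Glo luminescence, median RLU.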
The nature of test [2]: Quantitative High-Throughput drug screen in 47 multiple myeloma cell lines against the NCATS MIPE library collection: VP6_DJ cell viability assay (AID 1919867). Note: nearly all actives have a fitted effect of over 40% in size. The gist of the method: as §1
Test [3] can be described thus: Quantitative High-Throughput drug screen in 47 multiple myeloma cell lines against the NCATS MIPE library collection: PE2_PLB cell viability assay (AID 1919869). Note: nearly all actives have a fitted effect of over 35% in size. The gist of the method:
as §1

Test [4] in a line: Quantitative High-Throughput drug screen in 47 multiple myeloma cell lines against the NCATS MIPE library collection: PCM6_Riken cell viability assay (AID 1919870). Note: nearly all actives have a fitted effect of over 30% in size. The procedure, abridged: as §1
Test [5] in a line: Quantitative High-Throughput drug screen in 47 multiple myeloma cell lines against the NCATS MIPE library collection: RPMI8226_ATCC cell viability assay (AID 1919871). Note: nearly all actives have a fitted effect of over 30% in size. The procedure, abridged:
as §1

Test [6] can be described thus: Quantitative High-Throughput drug screen in 47 multiple myeloma cell lines against the NCATS MIPE library collection: OPM2_DSMZ cell viability assay (AID 1919872). Note: nearly all actives have a fitted effect of over 30% in size. The procedure, abridged:
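CellTiter-Glo luminescence (ATP) after 48 h compound exposure, 37C/5% CO2; 500 cells/well; MIPE 4.0 approved/investigational drugs pinned in; DMSO = 100%, media only = 0% viability.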

Test [7] in a line: Quantitative High-Throughput drug screen in 47 multiple myeloma cell lines against the NCATS MIPE library collection: KMS11_JCRBsus cell viability assay (AID 1919873). Note: nearly all actives have a fitted effect of over 50% in size. The gist of the method: as §1
A short description of test [8]: Quantitative High-Throughput drug screen in 47 multiple myeloma cell lines against the NCATS MIPE library collection: KMS28BM_JCRB cell viability assay (AID 1919874). Note: nearly all actives have a fitted effect of over 35% in size. The gist of the method: as §1
A short description of test [9]: Quantitative High-Throughput drug screen in 47 multiple myeloma cell lines against the NCATS MIPE library collection: XG1_PLB cell viability assay (AID 1919866). Note: nearly all actives have a fitted effect of over 35% in size. The gist of the method:
as §1

Test [10] in a line: Quantitative High-Throughput drug screen in 47 multiple myeloma cell lines against the NCATS MIPE library collection: UTMC2_PLB cell viability assay (AID 1919868). Note: nearly all actives have a fitted effect of over 55% in size. As to conditions: CellTiter-Glo ATP luminescence, 48 h; viability (% of DMSO control): at 45.8 µM (top of the series) unless noted. The gist of the method:
as §1

Each structure is given as a SMILES string. Records with an inconclusive call do not appear. Calls of active or inactive are those of the source. Calls come from the whole dose curve; as a rule, active = well fitted cell-killing curve with a large enough effect; inconclusive = small, poorly fitted or top-dose-only effect, or effect the other way; inactive = no such curve, though single readings can be large or run the other way.
Potency is the fitted concentration of half-maximal effect.

In the case of `CC(C)(O)c1cc2nc(-c3cnc(N)nc3)nc(N3CCOCC3)c2s1`, the Potency was 0.264 µM (active) in test [1]; 0.0833 µM (active) in [2]; 0.105 µM (active) in test [3]; 0.743 µM (active) in [4]; 0.0469 µM (active) in [5]; 0.187 µM (active) in test [6]. Moreover, the Potency in test [7] is 0.0187 µM (active); in test [8] it was 0.0662 µM (active).
For `CN1CCC(CNc2ccc3ncc(-c4cccc(OC(F)(F)F)c4)n3n2)CC1`, the Potency in test [9] is 5.9 µM (active); in test [2] it was 7.43 µM (active); in [10], 5.9 µM (active); in [4] it was 5.9 µM (active); in test [5], 20.9 µM (active); in [6], 23.5 µM (active). Also, the values for the Potency in test [7] and in test [8] were 6.62 µM (active) and 8.33 µM (active), respectively.
Take `CC(C)c1ccccc1Cc1cc(C(=O)Nc2ccc(S(=O)(=O)c3ccccc3C(C)(C)C)cc2)c(O)c(O)c1O`: the Potency in test [9] is 3.72 µM (active); in [2], 5.26 µM (active); in test [10], 4.69 µM (active); in test [3], 5.26 µM (active); in [4], 7.43 µM (active); in [7], 5.26 µM (active). The Potency in test [8] is 10.5 µM (active).
Turning to `CC(=O)Nc1nc(C)c(-c2ccc(Cl)c(S(=O)(=O)NCCO)c2)s1`, the Potency in test [9] was 1.66 µM (active); in test [2], 2.64 µM (active); in test [10], 0.526 µM (active); in [3], 4.69 µM (active); in [4] it was 4.69 µM (active); in [5], 16.6 µM (active). The Potency in test [6] was 14.8 µM (active); in test [7] it was 5.26 µM (active); in [8], 18.7 µM (active).
Consider `C#Cc1cccc(Nc2ncnc3cc(OC)c(OCCCCCCC(=O)NO)cc23)c1`, for which the Potency in [9] is 0.0743 µM (active); in [2], 0.296 µM (active); in test [10], 0.0187 µM (active); in [3] it was 0.0935 µM (active); in test [4], 0.187 µM (active); in test [5], 1.87 µM (active). Further, the Potency in test [6] is 1.48 µM (active); in [8], 0.0332 µM (active).
`CNC(=O)CN1CCC(Oc2cc3c(Nc4cccc(Cl)c4F)ncnc3cc2OC)CC1`: the Potency in test [9] was 0.0235 µM (active); in [2], 0.0187 µM (active); in [10], 0.0332 µM (active); in test [4] it was 0.0235 µM (active); in test [6], 0.0833 µM (active); in test [8], 0.0187 µM (active).
In the case of `Cc1ccc(NC(=O)C2(c3ccc4c(c3)OC(F)(F)O4)CC2)nc1-c1cccc(C(=O)O)c1`, the Potency in test [9] is 0.0469 µM (active); in [2], 0.0469 µM (active); in [10], 0.0833 µM (active); in [3], 0.105 µM (active); in test [4] it was 0.0332 µM (active); in [5] it was 0.0935 µM (active). Further, the figures for the Potency in test [6], in test [7] and in [8] were 0.0743 µM (active), 0.0469 µM (active) and 0.0418 µM (active), respectively.
For `Cc1cc(Nc2ncnc3ccc(-c4ccc(CNCCS(C)(=O)=O)o4)cc23)ccc1Oc1ccn2ncnc2c1`, the Potency in [1] is 1.66 µM (active); in test [3] it was 3.32 µM (active); in [4], 16.6 µM (active); in test [5] it was 26.4 µM (active); in test [6] it was 20.9 µM (active); in [8], 16.6 µM (active).
As to `CC1(C)CC(=O)c2c(C(F)(F)F)nn(-c3ccc(C(N)=O)c(NC4CCC(OC(=O)CN)CC4)c3)c2C1` (stereo not drawn), the Potency in test [1] was 0.296 µM (active); in test [10], 0.209 µM (active); in test [3], 0.209 µM (active); in [4] it was 0.0743 µM (active); in [6], 0.296 µM (active); in test [7], 0.118 µM (active). The Potency in [8] is 0.187 µM (active).
For `CC(C)(O)CCc1ccc(OCc2cc(-c3cccc(OC(F)F)c3)c3ncccc3c2)cc1`, the Potency in test [1] is 20.9 µM (active). The Potency entry in [3], in [4], in [6], in [7] and in test [8] was “inactive” in each case.
In the case of `CC(C)(C)c1cc(NC(=O)Nc2ccc(-c3cn4c(n3)sc3cc(OCCN5CCOCC5)ccc34)cc2)no1`, the Potency is 0.418 µM (active) in test [1], 0.148 µM (active) in test [3] and 5.26 µM (active) in test [6]. The Potency result in test [4] and in test [8] was “inactive” in each case.
Consider `Cc1cc(Nc2nc(N[C@@H](C)c3ccc(F)cc3)c(C#N)cc2F)n[nH]1`, for which the Potency in test [9] is 0.235 µM (active); in [2], 4.69 µM (active); in test [10] it was 0.935 µM (active); in test [3] it was 0.935 µM (active); in test [4], 16.6 µM (active); in test [5], 11.8 µM (active). The Potency in [6] was 4.69 µM (active); in [7], 0.469 µM (active).
Regarding `COc1cc(C(C)C)c2c(c1)S(=O)(=O)N(COc1cc(=O)n3cccc(OCCN4CCCCC4)c3n1)C2=O`, the Potency in [1] was 0.833 µM (active); in [3] it was 18.7 µM (active); in test [4], 18.7 µM (active). The Potency entry in test [5] and in test [6] was “inactive” throughout.
For the molecule `Cc1cnc(-c2cnc(NCCNc3ccc(C#N)cn3)nc2-c2ccc(Cl)cc2Cl)[nH]1`, the Potency in test [1] is 6.62 µM (active); in [2], 10.5 µM (active); in test [3] it was 23.5 µM (active); in test [4], 13.2 µM (active).
As for `C1Cc2[nH]nc(-c3nn[nH]n3)c2C1`, the Potency result in test [1], in test [3], in [4], in test [5], in test [6] and in test [8] was “inactive” in each case.
For `N#CCNC(=O)c1ccc(-c2ccnc(Nc3ccc(N4CCOCC4)cc3)n2)cc1`, the Potency in test [1] is 2.64 µM (active); in test [2] it was 3.72 µM (active); in [3], 2.96 µM (active); in test [4] it was 3.32 µM (active); in test [5], 16.6 µM (active); in [6], 20.9 µM (active). Moreover, the Potency in test [7] and in test [8] was 7.43 µM (active) each time.
As for `CN(C)CC=CC(=O)Nc1cc2c(Nc3ccc(F)c(Cl)c3)ncnc2cc1O[C@H]1CCOC1`, the Potency in test [9] is 4.18 µM (active); in test [2], 0.59 µM (active); in test [10] it was 5.26 µM (active); in test [3] it was 2.96 µM (active); in test [4] it was 1.18 µM (active); in test [5] it was 16.6 µM (active). Also, the Potency in test [7] is 6.62 µM (active); in [8], 11.8 µM (active).

Values taken from PubChem BioAssay (NCATS).
